The full list was thinned out, with hits kept by preference.
C diff HTS – inhibitors of Clostridium difficile growth; Clostridium difficile clinical isolate growth, OD600, 24 h; active compounds read low; growth activity, negative = inhibition, % at 16 µg/mL (by protocol); 0.25% of 86,000 active;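 active = mean growth activity at or below -80% and every replicate also at or below -80%; inconclusive = mean at or below -80% but some replicate above -80%; inactive = mean growth activity above -80%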;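 note: 0% = DMSO wells and -100% = levofloxacin 16 µg/mL wells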
T cruzi growth-1 – T. cruzi proliferation inhibition | T. cruzi beta-gal in NIH3T3, GalScreen luminescence, 90 h | inhibition, % at 8.34 µM | 5.9% of 77,000 active | AID 624255;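 active = mean inhibition above about 93%, with at least 55% of replicates each passing it, limit read from the data, passing the limit was not always enough; inconclusive = only one of those two conditions holds; inactive = neither condition holds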
T cruzi growth-2 – inhibitors of T. cruzi proliferation. shares compounds with T cruzi growth-1. T. cruzi beta-gal in NIH3T3, GalScreen luminescence, 90 h. inhibition, % at 8.35 µM. 72% of 5,600 active. AID 651739;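 active = mean replicate inhibition above about 95% and at least 55% of replicates individually reaching it, limit read from the data; inconclusive = only one of the two criteria is met; inactive = neither criterion is met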
T cruzi growth-3 – inhibitors of T. cruzi proliferation | shares compounds with T cruzi growth-1 | T. cruzi beta-gal in NIH3T3, GalScreen luminescence, 90 h | inhibition, % at 2.09 µM | 21% of 5,600 active | AID 651740;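 active = mean inhibition above about 95%, with at least 55% of replicates also reaching it, limit read from the data; inconclusive = meets just one of the two conditions; inactive = meets neither condition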;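 note: plate controls were neutral control median for no effect and positive control median for full effect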
3T3 cytotox – cytotoxicity in mouse NIH/3T3 fibroblasts; 14% of 5,600 active; AID 651742; NIH/3T3 viability, CellTiter-Glo ATP luminescence, 90 h; shares compounds with T cruzi growth-1; cytotoxicity (signal decrease), % at 8.35 µM;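 active = mean signal decrease across replicates above about 35% based on untreated-well scatter, with enough replicates individually passing, limit read from the data; inconclusive = no rule stated though some were filed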;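 note: 0% = median of neutral control wells and 100% = median of positive control wells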
3T3 cytotox 2 – NIH/3T3 (mouse) viability loss | shares compounds with T cruzi growth-1 | NIH/3T3 viability, CellTiter-Glo ATP luminescence, 90 h | inhibition, % at 24.9 µM | 56% of 5,600 active | AID 651744;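 active = mean loss of cell viability signal at or above a set limit, and enough replicates individually reaching it; inconclusive = meets only the mean limit or only the replicate share; inactive = meets neither condition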;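 note: 0% = median of neutral control wells and 100% = median of positive control wells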
* hit, by the source's call; ? = inconclusive; · = no result shown; + = active, no number; ! = not confirmed by another sample.

SMILES	C diff HTS	T cruzi growth-1	T cruzi growth-2	T cruzi growth-3	3T3 cytotox	3T3 cytotox 2
C[C@@H]1CN([C@H](C)CO)C(=O)c2cc(C#CCc3ccccc3)cnc2O[C@H]1CN(C)CC1CCCC1	8	92	·	·	·	·
Cc1ccc(S(=O)(=O)N(C)C[C@@H]2Oc3c(NC(=O)Nc4ccc5c(c4)OCO5)cccc3C(=O)N([C@H](C)CO)C[C@@H]2C)cc1	5	-54	·	·	·	·
Cc1ccc(S(=O)(=O)N(C)C[C@@H]2Oc3ccc(NC(=O)Nc4ccccc4)cc3CC(=O)N([C@@H](C)CO)C[C@H]2C)cc1	-2	4	·	·	·	·
C[C@H](CO)N1C[C@H](C)[C@H](CN(C)Cc2ccccn2)Oc2ncc(C#CCC3CCCC3)cc2C1=O	-11	65	·	·	·	·
C[C@H]1CN([C@@H](C)CO)C(=O)c2cc(C3=CCCC3)cnc2O[C@@H]1CN(C)C(=O)Nc1ccc(F)cc1	-13	·	·	·	·	·
COCC(=O)N1C[C@@H](C)[C@H](OC)CN(C)C(=O)c2cc(NC(=O)c3cc(C)on3)ccc2OC[C@H]1C	·	59	·	·	·	·
CNC[C@H]1Oc2cc(C#Cc3ccccc3OC)ccc2S(=O)(=O)N([C@@H](C)CO)C[C@@H]1C	3	103*	106*	68	?	104*
CC(C)C#Cc1ccc2c(c1)O[C@@H](CN(C)C(=O)Nc1ccccc1)[C@@H](C)CN([C@@H](C)CO)S2(=O)=O	4	·	·	·	·	·
C/C=C/c1ccc([C@H]2[C@@H](CO)N(c3nc(CC)cs3)[C@H]2CNC(C)C)cc1	-5	98*	98*	59	18	103*
CC=Cc1ccc2n(c1=O)C[C@@H]1[C@@H](CO)[C@H](C(=O)N3CCc4ccccc4C3)[C@H]2N1CC (mixture of isomers)	1	-71	·	·	·	·
CC(C)NC(=O)N(C)C[C@@H]1Oc2ncc(C3=CCCCC3)cc2C(=O)N([C@H](C)CO)C[C@H]1C	2	-105	·	·	·	·
COc1ccc(S(=O)(=O)N(C)C[C@H]2OCCCC[C@@H](C)Oc3ccc(NC(=O)Nc4ccc(F)cc4)cc3C(=O)N([C@@H](C)CO)C[C@@H]2C)cc1	1	?	·	·	·	·
N#Cc1ccc(-c2ccc([C@@H]3[C@@H](CO)N4CCCCN(S(=O)(=O)c5ccccc5)C[C@H]34)cc2)cc1	9	37	·	·	·	·
C[C@@H]1CN([C@@H](C)CO)C(=O)c2cc(C#CC3CC3)cnc2O[C@H]1CN(C)S(=O)(=O)c1cccc(F)c1	·	-52	·	·	·	·
CCCC#Cc1ccc([C@@H]2[C@@H](CO)N(C(=O)CN3CCOCC3)[C@H]2C#N)cc1	4	?	·	·	·	·
O=C(Nc1ccccc1)N1CCCCN2[C@H](CO)[C@@H](c3ccc(Br)cc3)[C@H]2C1	2	85	·	·	·	·
N#C[C@@H]1[C@H](c2ccc(C3=CCCC3)cc2)[C@H](CO)N1C(=O)C1CC1	-7	95	·	·	·	·
N#Cc1cccc(-c2ccc([C@H]3[C@@H](CO)N[C@@H]3CNC(=O)C3CCCC3)cc2)c1	3	·	·	·	·	·
C[C@@H]1CN([C@@H](C)CO)C(=O)CCCn2cc(nn2)CO[C@H]1CN(C)S(=O)(=O)c1ccc2ccccc2c1	0	125*!	55	1	-6	6
C[C@H](O)C#Cc1ccc([C@H]2[C@H](CO)N3CCCCN(C(=O)c4cccc(F)c4)C[C@@H]23)cc1	0	100*	67	42	19	64*
C[C@@H]1CCCCO[C@@H](CN(C)Cc2ccncc2)[C@H](C)CN([C@H](C)CO)C(=O)c2cc(NC(=O)Nc3ccc(C(F)(F)F)cc3)ccc2O1	16	88	·	·	·	·
O=C(Cc1ccccc1)N1CC[C@@H]2[C@@H](CO)Nc3ccc(-c4ccccc4F)cc3[C@@H]21	-1	88	·	·	·	·
CCCN(C)C[C@H]1Oc2cc(C#Cc3ccccn3)ccc2S(=O)(=O)N([C@@H](C)CO)C[C@H]1C	-1	-8	·	·	·	·
C[C@H]1CCCCO[C@@H](CN(C)C(=O)Nc2ccc(C(F)(F)F)cc2)[C@@H](C)CN([C@@H](C)CO)C(=O)c2cc(N(C)C)ccc2O1	2	?	103*	50	-8	20
C[C@H]1CN([C@@H](C)CO)C(=O)Cc2cc(NC(=O)Nc3cccc4ccccc34)ccc2O[C@H]1CN(C)Cc1ccc(-c2ccccc2)cc1	9	87	·	·	·	·
SMILES	C diff HTS	T cruzi growth-1	T cruzi growth-2	T cruzi growth-3	3T3 cytotox	3T3 cytotox 2
O=C(Nc1ccccc1)N1CCCCN2[C@H](CO)[C@H](c3ccc(C#Cc4ccccc4)cc3)[C@@H]2C1	-24	60	·	·	·	·
OC[C@H]1[C@H](c2ccc(Br)cc2)[C@@H]2CN(Cc3ccccn3)CCCCN12	-1	109*	?	55	3	3
Cc1ccc(S(=O)(=O)N2C[C@@H](O)COC[C@H]3O[C@H](CC(=O)NCC4CCCCC4)CC[C@@H]32)cc1	·	-16	·	·	·	·
C[C@@H]1CCCCO[C@@H](CN(C)S(=O)(=O)c2ccc(Cl)cc2)[C@@H](C)CN([C@H](C)CO)C(=O)c2cc(NC(=O)Nc3ccc(C(F)(F)F)cc3)ccc2O1	19	87	·	·	·	·
COc1ccccc1NC(=O)N[C@H]1CC[C@@H](CCn2cc(-c3ccccc3OC)nn2)O[C@@H]1CO	-5	137*	47	40	-2	23
Cc1ccc(S(=O)(=O)N(C)C[C@@H]2Oc3cc(C#CC4CCCC4)ccc3S(=O)(=O)N([C@H](C)CO)C[C@H]2C)cc1	16	128*	103*	?	74*	66*
CCS(=O)(=O)Nc1ccc2c(c1)C(=O)N(C)[C@@H]1CC[C@@H](CC(=O)NCCOC)O[C@H]1CO2	28	4	·	·	·	·
CCCC#Cc1ccc2c(c1)O[C@@H](CN(C)Cc1ccncc1)[C@@H](C)CN([C@@H](C)CO)S2(=O)=O	8	113*	102*	96*	26	100*
COc1ccccc1-c1ccc(C2[C@@H]3CN(Cc4nccs4)C[C@H]2N3)cc1 (stereo not given in full)	15	·	·	·	·	·
CCCC(=O)Nc1ccc2c(c1)C(=O)N(C)C[C@H](OC)[C@@H](C)CN(Cc1cncnc1)[C@H](C)CO2	0	-34	·	·	·	·
C[C@@H](O)C#Cc1cnc2c(c1)C(=O)N([C@@H](C)CO)C[C@H](C)[C@H](CN(C)Cc1cccc(F)c1)O2	-1	13	·	·	·	·

Assay outcomes deposited in PubChem by Broad Institute.
